We go through nine molecules from PubChem BioAssay.

For test [1], the target named is ATP-dependent translocase ABCB1 (Homo sapiens) (UniProt P08183). In words: MDR1 (ABCB1) efflux transporter inhibition, cell-based (AID 377; in the data active = fluorescence slope change above about 50%). The note with it: MDR1-expressing cells, fluorescent substrate accumulation slope; stronger effect = higher value; concentration not given here.
A short description of test [2]: polyglutamine-triggered caspase-3 activation inhibitors, cell-based (AID 1583). The settings on record: polyglutamine-induced caspase-3 activation, cell assay; stronger effect = higher value;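 tested at 10 µM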.
Test [3] can be described thus: suppressors of polyQ aggregation in yeast, 75Q-TubU reporter (AID 1593). The settings on record: Yeast 75Q polyglutamine aggregation reporter.
The nature of test [4]: rescue of polyQ-huntingtin neuronal dysfunction in worms, whole organism, C. elegans mechanosensory neurons, N-terminal huntingtin (AID 1599). The settings on record: touch response, stronger effect = higher value.
Test [5] is described as follows: inhibitors of mitochondrial cytochrome c release, biochemical, purified mitochondria (AID 1603).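 Note: mouse liver mitochondria challenged with calcium chloride; signal normalized to the plate average as 100%.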 The settings on record: stronger effect = lower value.
The nature of test [6]: inhibitors of polyQ protein aggregation (AID 1604). The note with it: polyglutamine-induced protein aggregation inhibition assay; stronger effect = higher value; tested at 2.5 µM.
The nature of test [7]: enhancers of glutamate uptake in motor neurons, MN-1 cell line (AID 1612).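 Note: tested at 1 µM final; 0% = mean of DMSO vehicle wells on each plate; positive means more glutamate uptake than control and negative means less.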 The settings on record: MN-1 motor neuron cells, stronger effect = higher value.
Test [8] can be described thus: reducers of polyQ inclusions in PC12 cells, cell-based, NGF-treated PC12, GFPQ80 (AID 1614).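 Note: lower means fewer inclusions and 0 means no inclusions at all.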 The note with it: PC12 NGF-treated GFP-polyQ80 inclusion reduction.
A short description of test [9]: suppressors of polyglutamine aggregation in yeast, 75Q-TubH (AID 1616). The settings on record: S. cerevisiae 75Q-TubH polyglutamine aggregation suppression; stronger effect = higher value.
Test [10] in a line: circadian clock period modulators, cell-based, LOPAC library, luminescence reporter (AID 2774).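 Note: values are relative to mean of DMSO wells on each plate.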 The note with it: circadian reporter cells, at 7 µM, actives lie on both sides.
Test [11] can be described thus: hESC survival regulators, cell-based (AID 493140).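 Note: cells exposed to compounds for four days before counting.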 The note with it: human embryonic stem cell survival screen; stronger effect = higher value.

The structures appear in SMILES notation. Inconclusive results are not listed. For part of these data: Potency and affinity values are given separately. The source made the active and inactive calls. Unless noted, the rule behind the calls is not given here.

Sequence of ATP-dependent translocase ABCB1 (Homo sapiens) (P08183 whole entry, looked up): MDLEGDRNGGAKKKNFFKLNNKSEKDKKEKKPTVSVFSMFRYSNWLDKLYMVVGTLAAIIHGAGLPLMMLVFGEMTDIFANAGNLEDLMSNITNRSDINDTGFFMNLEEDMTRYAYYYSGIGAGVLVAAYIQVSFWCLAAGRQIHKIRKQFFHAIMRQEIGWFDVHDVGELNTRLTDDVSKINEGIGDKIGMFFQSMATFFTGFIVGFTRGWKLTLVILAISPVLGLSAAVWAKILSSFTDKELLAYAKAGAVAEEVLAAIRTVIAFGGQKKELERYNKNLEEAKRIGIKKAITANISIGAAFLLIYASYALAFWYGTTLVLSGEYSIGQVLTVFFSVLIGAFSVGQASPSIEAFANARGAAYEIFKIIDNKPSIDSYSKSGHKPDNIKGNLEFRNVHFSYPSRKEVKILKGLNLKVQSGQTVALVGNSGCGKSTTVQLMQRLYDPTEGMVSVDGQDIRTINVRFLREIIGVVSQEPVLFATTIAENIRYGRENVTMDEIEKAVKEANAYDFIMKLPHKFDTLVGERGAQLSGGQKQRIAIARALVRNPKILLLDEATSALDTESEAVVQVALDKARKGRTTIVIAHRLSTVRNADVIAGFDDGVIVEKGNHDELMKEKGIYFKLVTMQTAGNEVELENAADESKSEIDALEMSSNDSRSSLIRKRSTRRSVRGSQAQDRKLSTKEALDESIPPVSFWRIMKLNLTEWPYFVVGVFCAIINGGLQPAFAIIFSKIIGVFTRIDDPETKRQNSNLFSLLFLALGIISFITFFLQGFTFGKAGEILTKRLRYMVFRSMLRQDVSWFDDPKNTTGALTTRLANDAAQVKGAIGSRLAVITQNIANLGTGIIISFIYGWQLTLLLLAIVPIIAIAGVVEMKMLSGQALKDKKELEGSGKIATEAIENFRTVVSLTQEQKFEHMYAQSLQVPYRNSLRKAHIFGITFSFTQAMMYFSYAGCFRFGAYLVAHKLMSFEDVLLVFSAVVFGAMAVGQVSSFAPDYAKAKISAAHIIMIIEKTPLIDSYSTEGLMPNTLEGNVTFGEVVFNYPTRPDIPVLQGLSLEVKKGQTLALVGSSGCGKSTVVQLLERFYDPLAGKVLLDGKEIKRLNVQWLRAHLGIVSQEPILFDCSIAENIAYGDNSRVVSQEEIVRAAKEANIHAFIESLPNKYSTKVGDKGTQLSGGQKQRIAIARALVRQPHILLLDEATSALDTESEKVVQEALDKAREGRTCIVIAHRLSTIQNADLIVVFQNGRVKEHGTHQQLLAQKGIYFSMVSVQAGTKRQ

Take `Cc1cccc(C)c1OCC(C)N` (stereo not drawn): the fluorescence slope change in test [1] is 24.1% (inactive). For the same molecule, the inhibition in [2] is -1.28%. The score in test [3] stood at 1.39. The rescue above control in test [4] was determined as 0.83. The cytochrome c release ratio in [5] turned out to be 0.86. Moreover, the inhibition of aggregation in [6] worked out at 45.1%. Also, in test [7], the glutamate uptake change came out at 6.77%. The molecule also registered an inclusion score in [8] of 2. The molecule also displayed an aggregation suppression score in test [9] of 1.44. Further, the period change in test [10] is 0.025 h (inactive). In test [11], the survival was 21.7 (inactive).

On to `CN1Cc2c(N)cccc2C(c2ccccc2)C1` (stereo not drawn), for which the fluorescence slope change in test [1] is 80.5% (active). Besides, in test [2], the inhibition worked out at 63.6%. This molecule displayed a score in test [3] of 1.13. This molecule also returned a rescue above control in test [4] of -9.83. Besides, in [5], the cytochrome c release ratio amounted to 0.88. Besides, in test [6], the inhibition of aggregation is 75%. Further, in test [7], the glutamate uptake change was -14.3%. In addition, the inclusion score in test [8] stood at 2. Besides, in test [9], the aggregation suppression score was 1.65. Moreover, the period change in test [10] was -0.06 h (inactive). Also, in test [11], the survival was 19.8 (inactive).

For the molecule `CN(C)[C@@H]1C(=O)C(C(N)=O)=C(O)[C@@]2(O)C(=O)C3=C(O)c4c(O)ccc(Cl)c4[C@@H](O)[C@H]3C[C@@H]12`, the fluorescence slope change in [1] was 2.1% (inactive). The inhibition in test [2] was found to be 13.2%. In [3], this molecule registered a score of 0.8. This molecule also yielded a rescue above control in test [4] of 0. Moreover, the cytochrome c release ratio in test [5] was found to be 2.6. Besides, in test [6], the inhibition of aggregation is 27.8%. For the same molecule, the glutamate uptake change in test [7] came to 0.55%. Also, the inclusion score in [8] stood at 0. For the same molecule, the aggregation suppression score in [9] is 0.533. Besides, the period change in test [10] is 0.065 h (inactive). Further, the survival in test [11] is 2.92 (inactive).

Take `CN(C)CCC(c1ccccc1)c1ccccn1` (stereo not drawn): the inhibition in test [2] came to 12.1%. Moreover, the score in test [3] was determined as 1.44. In test [4], this molecule displayed a rescue above control of -9.39. Moreover, the cytochrome c release ratio in [5] was 1. The inhibition of aggregation in [6] is -15.2%. Further, the glutamate uptake change in test [7] was found to be 24.1%. In [8], the inclusion score is 2. In addition, the aggregation suppression score in test [9] was 1.23. For the same molecule, the period change in test [10] was -0.08 h (inactive). In addition, the survival in test [11] is 15 (inactive).

For the molecule `Cc1ccccc1N1C(=O)c2cc(S(N)(=O)=O)c(Cl)cc2NC1C` (stereo not drawn), the fluorescence slope change in test [1] was 79.4% (active). The inhibition in test [2] was found to be 19.1%. The molecule further had a score in test [3] of 1.21. Further, the rescue above control in test [4] worked out at 6.73. Besides, in test [5], the cytochrome c release ratio stood at 0.86. For the same molecule, the inhibition of aggregation in [6] is 4.55%. For the same molecule, the glutamate uptake change in [7] came to 2.13%. The inclusion score in [8] amounted to 2. In test [9], this molecule returned an aggregation suppression score of 1.18. In addition, the survival in test [11] is 25.6 (inactive).

Regarding `C[N+]12CCC(CC1)C(OC(=O)C(O)(c1ccccc1)c1ccccc1)C2` (stereo not drawn), the fluorescence slope change in test [1] was 27.6% (inactive). In [2], the inhibition stood at 10.9%. The molecule further returned a score in test [3] of 1.31. For the same molecule, the rescue above control in test [4] was 14.7. Also, the cytochrome c release ratio in [5] was 1.79. For the same molecule, the inhibition of aggregation in test [6] was 73.8%. Moreover, the glutamate uptake change in test [7] was -0.25%. The molecule also registered an inclusion score in test [8] of 2. Moreover, in test [9], the aggregation suppression score came out at 1.21. The survival in test [11] is 4.17 (inactive).

Take `CCN(CC)C(=O)N1CCN(C)CC1`: in test [1], the fluorescence slope change was 25.5% (inactive). Moreover, the inhibition in [2] came out at 14.8%. For the same molecule, the score in test [3] came to 1.32. In [4], this molecule had a rescue above control of -3.55. Moreover, in test [5], the cytochrome c release ratio was 0.61. For the same molecule, the inhibition of aggregation in test [6] came out at 85.9%. Also, the glutamate uptake change in test [7] is -11.4%. The molecule further showed an inclusion score in [8] of 2. The aggregation suppression score in [9] is 1.44. Further, the survival in [11] was 18.8 (inactive).

In the case of `COc1c2occc2c(OC)c2c(=O)cc(C)oc12`, in test [1], the fluorescence slope change was 54.2% (active). The inhibition in test [2] stood at 3.52%. The molecule also showed a score in test [3] of 0.76. In test [4], this molecule yielded a rescue above control of 0. In addition, in test [5], the cytochrome c release ratio is 1.14. In test [6], the inhibition of aggregation was found to be 63.2%. The glutamate uptake change in test [7] was -7.03%. In addition, in [8], the inclusion score stood at 2. This molecule also registered an aggregation suppression score in [9] of 0.597. Moreover, in test [11], the survival is 22.1 (inactive).

`CC(=O)Nc1ccc(OCC(O)CNC(C)C)cc1` (stereo not drawn): the fluorescence slope change in test [1] is 57.7% (active). Besides, the inhibition in test [2] was 19.6%. Moreover, the score in [3] turned out to be 1. In [4], this molecule gave a rescue above control of 6.87. In test [5], the cytochrome c release ratio came out at 0.77. Besides, the inhibition of aggregation in test [6] was 66.7%. The glutamate uptake change in test [7] was -0.19%. In test [8], the inclusion score was determined as 2. The molecule further registered an aggregation suppression score in test [9] of 1.1. Further, the survival in test [11] was 20.5 (inactive).
